Only some compounds are listed: those with a hit (about 3.8% of all), similar ones and a draw of the others.
PfM18AAP inh-1: PfM18AAP enzyme inhibition | recombinant PfM18AAP, H-Glu-NHMec fluorogenic cleavage | inhibition, % at 7.35 µM | actives 1.2% (n = 290,000) | AID 1822;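 active = inhibition above the campaign mean inhibition over all tested compounds plus 3 SD, cut at about 28% in these data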
PAFAH1B3 inh: inhibitors of human PAFAH1B3; Q15102; recombinant PAFAH1B3, FP-rhodamine probe, fluorescence polarization; inhibition, % at 3.39 µM; actives 0.28% (n = 340,000); AID 492972;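 active = inhibition above the screen-wide average of all tested compounds plus 3 SD, cut at about 25% in these data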
PAFAH2 FP inh: PAFAH2 (human) inhibition. recombinant PAFAH2, FP-rhodamine activity probe, fluorescence polarization. inhibition, % at 3.39 µM. actives 0.99% (n = 340,000). AID 492956;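 active = inhibition above the mean over all tested compounds plus 3 SD, cut at about 30% in these data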;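 also: inhibitors block probe labeling of enzyme so polarization drops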
Pemphigus Ab inh: inhibitors of pemphigus antibody binding to human desmoglein-3 | P32926 | DSG3-coupled beads, scFv-anti-DSG3-GFP binding, flow cytometry; hits give low values | binding (percent of control), % at 10 µM | actives 0.48% (n = 310,000);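 active = binding more than 3 SD below its plate's average and above zero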;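 also: hits lower antibody fragment binding to DSG3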
PAFAH1B2 FP inh: inhibitors of human PAFAH1B2 | P68402 | recombinant PAFAH1B2, FP-rhodamine activity probe, fluorescence polarization | inhibition, % at 3.39 µM | actives 1.2% (n = 340,000);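 active = inhibition above the mean of all tested compounds plus 3 SD, cut at about 24% in these data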
Target sequence (P68402 whole entry, looked up): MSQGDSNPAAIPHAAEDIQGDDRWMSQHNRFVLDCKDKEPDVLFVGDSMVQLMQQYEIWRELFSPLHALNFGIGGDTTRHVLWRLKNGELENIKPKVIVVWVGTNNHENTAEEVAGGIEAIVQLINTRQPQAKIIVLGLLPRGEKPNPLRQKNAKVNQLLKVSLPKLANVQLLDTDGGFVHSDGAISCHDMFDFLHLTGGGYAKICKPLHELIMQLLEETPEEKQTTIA
pPAFAH FP inh: pPAFAH (human) enzyme inhibition; Q13093; recombinant pPAFAH, FP-rhodamine probe fluorescence polarization; inhibition, % at 3.39 µM; actives 1.5% (n = 330,000); AID 463082;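 active = inhibition above the mean inhibition across the screen plus 3 SD, cut at about 25% in these data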;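 also: inhibitors block binding of the rhodamine activity-based probe so polarization drops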
PfM18AAP inh-2: PfM18AAP inhibition, confirmation | shares compounds with PfM18AAP inh-1 | recombinant PfM18AAP, H-Glu-NHMec fluorogenic cleavage | inhibition, % at 7.35 µM | actives 28% (n = 2,400);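 active = mean inhibition over replicate wells above the hit cutoff set for the earlier primary screen, cut at about 29% in these data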
CTSL1 confirm: Cathepsin L (human) inhibition, confirmation; shares compounds with PfM18AAP inh-1; purified cathepsin L1, Z-Leu-Arg-MCA fluorescence; inhibition, % at 5.96 µM; 2,400 tested, under 10 active; AID 2178;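 active = average inhibition across replicates above the hit cutoff set in the earlier primary screen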
Target sequence (P07711 whole entry, looked up): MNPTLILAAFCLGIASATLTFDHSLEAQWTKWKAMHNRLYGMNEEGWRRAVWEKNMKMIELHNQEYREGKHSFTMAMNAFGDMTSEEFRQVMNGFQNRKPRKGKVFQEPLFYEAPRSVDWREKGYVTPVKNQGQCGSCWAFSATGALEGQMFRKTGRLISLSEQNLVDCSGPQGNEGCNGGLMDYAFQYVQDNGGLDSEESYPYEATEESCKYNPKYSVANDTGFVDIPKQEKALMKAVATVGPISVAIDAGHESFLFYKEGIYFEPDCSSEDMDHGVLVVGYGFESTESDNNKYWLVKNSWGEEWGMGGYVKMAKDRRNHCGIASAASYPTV
Each line names hits and unclear results; the compound was inactive in the other large screens (follow-up assays come after a bar, where shown).

Cc1ccc(/C=N/n2c(-c3ccc(Cl)cc3)n[nH]c2=S)o1	PfM18AAP inh-1 32 (no result: Pemphigus Ab inh) | PfM18AAP inh-2 inactive | CTSL1 confirm inactive
CC(C)(C)c1ccc(S(=O)(=O)O/N=C2/CCCCC2c2ccc([N+](=O)[O-])cc2[N+](=O)[O-])cc1 (centres undefined)	PfM18AAP inh-1 38 | PfM18AAP inh-2 inactive | CTSL1 confirm inactive
Cc1ccc(C(=O)N/C(=C/c2ccco2)C(=O)N2CCCCCC2)cc1	none (no result: Pemphigus Ab inh)
O=[N+]([O-])c1ccc(NNS(=O)(=O)c2cc(Cl)ccc2Cl)nc1	PfM18AAP inh-1 55 (no result: pPAFAH FP inh) | PfM18AAP inh-2 inactive | CTSL1 confirm inactive
CCOC(=O)CNC(=S)n1ncnc1N	PfM18AAP inh-1 57.8 | PfM18AAP inh-2 inactive | CTSL1 confirm inactive
COc1ccc(CCNC(=O)CCC(=O)N2CCOc3ccc(Cl)cc32)cc1OC	none
CN1CCN(c2ccccc2NC(=O)c2ccc([N+](=O)[O-])o2)CC1	none
CC1(OC(=O)C2CCCC2)C(=O)C=C2C=C(c3ccsc3)N(C3CC3)C=C2C1=O (centres undefined)	none (no result: PfM18AAP inh-1)
CCC(C)c1ccc(-n2c(=O)c3ccccc3n3c(=S)[nH]nc23)cc1 (centres undefined)	none (no result: Pemphigus Ab inh)
Cc1onc(-c2ccccc2Cl)c1C(=O)N(Cc1ccccc1)C(C)C	none
Oc1ccccc1NCC(O)Cn1ccc2ccccc21 (centres undefined)	PfM18AAP inh-1 56.1 | PfM18AAP inh-2 inactive | CTSL1 confirm inactive
O=C(Cn1cnc2c(OCc3ccccc3)ncnc21)NCCc1c[nH]c2ccccc12	none (no result: PfM18AAP inh-1)
CCN(C(=O)c1cnc(NC(C)C)cc1C(F)(F)F)c1ccc(Cl)cc1Cl	none
O=C(CN1C(=O)C2C3C=CC(C3)C2C1=O)OCC(=O)c1ccc([N+](=O)[O-])cc1 (centres undefined)	PfM18AAP inh-1 42 | PfM18AAP inh-2 inactive | CTSL1 confirm inactive
Cc1nc2ccccn2c1C(=O)NNC(=O)Nc1cccc(C(F)(F)F)c1	PfM18AAP inh-1 64 (no result: Pemphigus Ab inh) | PfM18AAP inh-2 33 | CTSL1 confirm inactive
COc1ccc(NS(=O)(=O)c2cccc(C(=O)NNC(=O)c3ccccc3O)c2)cc1	none (no result: PfM18AAP inh-1)
Cc1[nH][nH]c(=O)c1C(c1ccc(N(C)C)c(Br)c1)c1c(C)[nH][nH]c1=O	PfM18AAP inh-1 36 | PfM18AAP inh-2 inactive | CTSL1 confirm inactive
COc1cc(NC(=O)NNC(=O)c2cc3occc3n2C)cc(OC)c1OC	PfM18AAP inh-1 60.3 | PfM18AAP inh-2 30.5 | CTSL1 confirm inactive
CCOc1cc(/C=C2\CN(C)C/C(=C\c3ccc(O)c(OCC)c3)C2=O)ccc1O	PfM18AAP inh-1 44 | PfM18AAP inh-2 inactive | CTSL1 confirm inactive
Cc1cc(C(=O)OCC(=O)N(C)c2c(N)n(Cc3ccccc3)c(=O)[nH]c2=O)c(C)n1-c1ccccc1	none (no result: PfM18AAP inh-1, Pemphigus Ab inh)
COc1ccc(C(=O)NC(=S)NCc2cccnc2)cc1OC	none
Cc1nc(NN)c2c3c(sc2n1)COC(C)(C)C3	PfM18AAP inh-1 58 | PfM18AAP inh-2 inactive | CTSL1 confirm inactive
CC(C)/C=C(/C(=O)c1ccc(Cl)cc1Cl)n1cncn1	PfM18AAP inh-1 49 | PfM18AAP inh-2 inactive | CTSL1 confirm inactive
Cc1cc2ncc(C(=O)Nc3ccsc3C(=O)O)c(C)n2n1	none
O=C(CSc1ncn[nH]1)Nc1nnc(-c2ccccc2)s1	PfM18AAP inh-1 63.9 | PfM18AAP inh-2 65.7 | CTSL1 confirm inactive
O=C(O)c1cc([N+](=O)[O-])c(N2CCCC2)c([N+](=O)[O-])c1	PfM18AAP inh-1 38 | PfM18AAP inh-2 inactive | CTSL1 confirm inactive
CC1Oc2cc3oc4c(O)c5c(cc4c(=O)c3c(O)c2C1(C)C)C=CC(C)(C)O5 (centres undefined)	none (no result: PfM18AAP inh-1, PAFAH1B3 inh, PAFAH2 FP inh, Pemphigus Ab inh, PAFAH1B2 FP inh)
COc1ccc(O)c(/C=C2/SC(=S)N(Cc3ccccc3)C2=O)c1	PfM18AAP inh-1 42 | PfM18AAP inh-2 inactive | CTSL1 confirm inactive
CCOc1ccc(-n2cc(-c3ccccc3)c3c(N4CCOCC4)ncnc32)cc1	none
Cc1cc(OCC(=O)Nn2cnnc2)c(C)cc1Br	PfM18AAP inh-1 46 | PfM18AAP inh-2 55 | CTSL1 confirm inactive
Cc1nn(C)c(C)c1/C=C(\C#N)S(=O)(=O)c1ccc(F)cc1	none (no result: PfM18AAP inh-1, PAFAH1B3 inh, PAFAH2 FP inh, PAFAH1B2 FP inh, pPAFAH FP inh)
COc1cc(C2C(C#N)=C(N)Oc3cc(O)ccc32)cc2c1OCO2 (centres undefined)	none
O=C(C1CC(=O)N(c2ccc3c(c2)OCCO3)C1)N1CCN(c2ccccc2O)CC1 (centres undefined)	PfM18AAP inh-1 34, Pemphigus Ab inh inconclusive | PfM18AAP inh-2 inactive | CTSL1 confirm inactive
O=C(Nc1ccc(S(=O)(=O)Nc2cnc3ccccc3n2)cc1)c1ccccc1Br	none (no result: Pemphigus Ab inh)
COC1=C(OC)C(=O)C(CCCCCCCCCCO)=C(C)C1=O	none (no result: PAFAH1B3 inh, PAFAH2 FP inh, Pemphigus Ab inh, PAFAH1B2 FP inh, pPAFAH FP inh)
COC1C(C)=C(C)C(=O)N1Cc1ccc(F)cc1 (centres undefined)	none
O=C(COc1ccccc1)N1CCN(S(=O)(=O)c2cccc([N+](=O)[O-])c2)CC1	none (no result: Pemphigus Ab inh)
O=C(NNc1cccc(Cl)n1)Nc1ccccc1Cl	PfM18AAP inh-1 50 | PfM18AAP inh-2 34 | CTSL1 confirm inactive
O=[N+]([O-])c1ccc(N/N=C/c2c[nH]c3ccccc23)cc1	PfM18AAP inh-1 37 | PfM18AAP inh-2 inactive | CTSL1 confirm inactive
COC(=O)C1(C)CCCC2(C)c3cc(OC)ccc3C(=O)C(Br)C12 (centres undefined)	none (no result: PfM18AAP inh-1, PAFAH1B3 inh, PAFAH2 FP inh, PAFAH1B2 FP inh, pPAFAH FP inh)
CC(=O)N1CCc2c(sc(NC(=O)C3CC3)c2-c2nc3ccccc3s2)C1	PfM18AAP inh-1 34 | PfM18AAP inh-2 inactive | CTSL1 confirm inactive
S=c1nc[nH]c2c1ncn2C1CCCC1	none (no result: pPAFAH FP inh) | PfM18AAP inh-2 inactive | CTSL1 confirm inactive
O=C1CCCCCCC1Sc1ccccc1[N+](=O)[O-] (centres undefined)	PfM18AAP inh-1 38 | PfM18AAP inh-2 inactive | CTSL1 confirm inactive
CC(=O)c1cccc(N=c2scc(-c3ccc(S(=O)(=O)N4CCOCC4)cc3)n2CCO)c1	PfM18AAP inh-1 50.5 | PfM18AAP inh-2 inactive | CTSL1 confirm inactive
O=C1CC(c2ccco2)CC(O)=C1C=Nc1cc(Cl)ccc1Cl (centres undefined)	none
COc1ccccc1N(CC(=O)NC1CCCCC1)C(=O)CCC(=O)Nc1nccs1	none
CC1CCCC(=NNc2ccc3ccccc3n2)C1 (centres undefined)	none (no result: PfM18AAP inh-1, pPAFAH FP inh)
Cc1cc(C)n(-c2cc(O)c(-n3nc(C)cc3C)cc2O)n1	PfM18AAP inh-1 45.6 | PfM18AAP inh-2 inactive | CTSL1 confirm inactive
CCOc1ccc2[nH]c(=O)c(CN(Cc3nnnn3Cc3ccco3)C3CCCCC3)cc2c1	Pemphigus Ab inh inconclusive
O=C(CSCc1ccc(Br)cc1)Nc1ccc(S(=O)(=O)N2CCOCC2)cc1	none
OC(CNCc1ccccc1)Cn1ccc2ccccc21 (centres undefined)	none

Screening data deposited in PubChem BioAssay by several laboratories.
